High-throughput results (PubChem)
CHO-K1 Ca PAM = nonselective activator or artifact in parental CHO-K1 calcium assay. ATP EC20, Fluo-8 calcium fluorescence; 0% at ATP EC20, 100% at ATP max. activation, % at 3 µM. 360,000 compounds, 0.02% hits. AID 602247;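 active = activation above the run cutoff, the mean activation of all test compounds plus 3 SD, cut at about 40% in these data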;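 also: peak over basal fluorescence ratio in a 140 s read after ATP addition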
CHRM1 agonist = agonists of human M1 muscarinic receptor | P11229 | CHO-K1 hM1, Fluo-8 calcium fluorescence, agonist mode; 0% DMSO, 100% acetylcholine EC100 | activation, % at 3 µM | 360,000 compounds, 0.33% hits | AID 588814;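 active = activation above the run's mean compound activation plus 3 SD, cut at about 16% in these data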;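 also: peak over basal fluorescence ratio within a 140 s kinetic read after compound addition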
Target sequence (P11229 whole entry, looked up): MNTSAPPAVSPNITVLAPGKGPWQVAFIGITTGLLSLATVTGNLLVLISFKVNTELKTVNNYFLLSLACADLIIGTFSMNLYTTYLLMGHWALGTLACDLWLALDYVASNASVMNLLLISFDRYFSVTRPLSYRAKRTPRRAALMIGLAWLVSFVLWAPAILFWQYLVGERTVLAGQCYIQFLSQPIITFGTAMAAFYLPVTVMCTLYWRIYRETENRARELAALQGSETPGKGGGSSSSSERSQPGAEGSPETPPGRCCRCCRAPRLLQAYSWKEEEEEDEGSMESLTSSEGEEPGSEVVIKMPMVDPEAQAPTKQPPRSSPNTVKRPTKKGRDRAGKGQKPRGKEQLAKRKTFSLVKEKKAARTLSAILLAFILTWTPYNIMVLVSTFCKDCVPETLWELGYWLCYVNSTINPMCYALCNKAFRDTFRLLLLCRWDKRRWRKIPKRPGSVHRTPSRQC
CHO-K1 Ca antag = nonselective inhibitor or artifact in parental CHO-K1 cells. 360,000 compounds, 0.6% hits. inhibition, % at 3 µM. ATP-induced calcium, Fluo-8 fluorescence. AID 602250;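 active = inhibition above a per-plate cutoff, the plate's mean sample inhibition plus 3 SD, cut at about 24% in these data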;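 also: 0% = DMSO plus EC80 ATP and 100% = DMSO alone without ATP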
CHRM1 antagonist = human CHRM1 antagonism. 360,000 compounds, 1.3% hits. CHO-K1 hM1, Fluo-8 calcium fluorescence, ACh EC80 antagonist. inhibition, % at 3 µM. P11229;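 active = percent inhibition above its own plate's cutoff, namely the mean of that plate's compound wells plus 3 SD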;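 also: peak over basal fluorescence ratio during 140 s after agonist addition; 0% = ACh EC80 plus DMSO and 100% = DMSO alone without agonist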
M1 PAM = potentiates human M1 receptor response to acetylcholine. P11229. 360,000 compounds, 0.088% hits. CHO-K1 hM1, Fluo-8 calcium fluorescence, ACh EC20; 0% = ACh EC20, 100% = maximal ACh. activation, % at 3 µM; in the data active = activation above about 19%, passing the limit was not always enough
CHO-K1 Ca ag = nonselective activator or artifact in parental CHO-K1 cells; Fluo-8 calcium fluorescence; scaled to maximal ATP response, vehicle zero; AID 602248; activation, % at 3 µM; 360,000 compounds, 0.48% hits; in the data active = activation above about 15%;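 also: untransfected CHO-K1 host cells lacking M1 receptor as counterscreen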
Numbers without * were called inactive; . = no result shown. Sampled rows, rich in hits. Any-hit rate of the full collection: about 2.3%.

SMILES | CHO-K1 Ca PAM | CHRM1 agonist | CHO-K1 Ca antag | CHRM1 antagonist | M1 PAM | CHO-K1 Ca ag
Cc1c(NS(=O)(=O)c2cccc(C(=O)N3CCC(C(N)=O)CC3)c2)c(=O)n(-c2ccccc2)n1C | 17 | 4 | -15 | -35 | 31* | 2
COc1ccc(CN2CCCC(C(=O)c3cccc(OC(C)C)c3)C2)cc1Cn1cccn1 (stereo unspecified) | 15 | -5 | -12 | 37* | -24 | 5
CCCCCOc1ccc(Br)cc1CSC(=N)N | 3 | -1 | 24* | 24* | -13 | 6
CCN(C[C@H]1N[C@@](Cc2ccccc2)(C(=O)OC)[C@H]2C(=O)N(C)C(=O)[C@@H]12)C(=O)c1ccccc1 | 11 | -3 | 2 | 0 | 2 | 1
Cc1c(NC(=O)Nc2ccccc2)c(=O)n(-c2ccccc2)n1C | 6 | -4 | -9 | 15 | -6 | 0
C=CC(=O)Nc1ccc(N(C)c2ccnc(Nc3ccc(N4CCN(C)CC4)cc3)n2)cc1 | 17 | -11 | -6 | 56* | -32 | 0
CC(=O)c1cccc(CN2CCC(C(=O)Nc3ccc(Oc4cccnc4)cc3)CC2)c1 | -28 | -6 | 12 | 30* | -12 | 1
CC1(C)CC(=O)C2=C(C1)OC(N)=C(C#N)C2c1cc2c(cc1[N+](=O)[O-])OCO2 (stereo unspecified) | -11 | -10 | 15 | 38* | -25 | 3
Cc1ccc(-n2nnnc2CNC(=O)c2ccc(Br)o2)cc1C | 5 | -3 | -15 | -3 | 3 | 0
O=C(OCc1ccccc1)N1Cc2ccnnc2CC1c1ccccc1Br (stereo unspecified) | 0 | -5 | 32* | 9 | -1 | 0
Cc1cc(C)nc(NC(=NCCc2c[nH]c3ccccc23)NC(=O)Nc2ccccc2)n1 | 16 | -5 | 8 | 21* | -11 | 3
CCC(=O)c1ccc(OC(=O)c2ccc(Br)o2)cc1 | 0 | 81* | 0 | 11 | -12 | 43*
Cc1cccc(C(=O)NC(C)C(c2cccs2)N2CCOCC2)c1 (stereo unspecified) | 12 | 0 | -3 | 7 | -5 | 15*
CCc1nc2ccc(C(=O)NCc3ccc(OC)cc3)cn2c1N(C)CCC(C)C | 15 | -8 | -18 | -6 | 1 | 0
CC1(Oc2ccccc2-c2ccno2)CCN(Cc2csc3ccccc23)C1 (stereo unspecified) | 1 | 1 | 3 | -4 | 9 | 1
CCCCN1C(=O)/C(=C/C=C2/CC(C)(C)CN2C)SC1=S | 2 | 31* | 28* | 36* | -18 | 38*
CC1CCN(CCc2nc3cc(NC(=O)NC4CCCCC4)ccc3n2C)CC1 | 8 | -8 | -1 | 36* | -19 | 0
COc1ccc(N2C(=O)CC(N3CCN(S(=O)(=O)c4c(C)cc(C)cc4C)CC3)C2=O)cc1 (stereo unspecified) | 17 | -3 | -14 | -3 | 4 | 2
CCC1=Nc2cc(C(=O)O)ccc2Sc2ccc(Cl)cc21 | 9 | -3 | 5 | 12 | 1 | 0
O=C(Nc1ccccc1)c1nc[nH]c1C(=O)NCCNC(=O)c1[nH]cnc1C(=O)Nc1ccccc1 | 10 | 1 | -9 | 25* | -10 | 3
C=CCOc1ccc(/C=C\c2nc(O)c([N+](=O)[O-])c(=O)[nH]2)cc1OC | 2 | -4 | -6 | -8 | 0 | 0
Cc1c(Cc2ccc3c(c2)OCO3)sc(NC(=O)c2cccc3ccccc23)c1C(N)=O | 19 | -13 | 2 | 101* | -33 | 2
CC(C)(C)c1cc(NC(=O)C2(C)CCN2C(=O)C2(c3ccccc3)CC2)no1 (stereo unspecified) | 2 | -5 | 6 | -13 | -4 | 0
COc1ccc(C2CC(=O)Oc3c(C(C)C)ccc(C)c32)cc1 (stereo unspecified) | 12 | 18* | 8 | -14 | 12 | 5
CN1C=CC(=C[N+](=O)[O-])N(C)C1=O | 6 | -4 | -1 | 0 | -1 | 0
SMILES | CHO-K1 Ca PAM | CHRM1 agonist | CHO-K1 Ca antag | CHRM1 antagonist | M1 PAM | CHO-K1 Ca ag
Cc1cccc(C(C)C)c1NC(=O)COC(=O)CCC(=O)N(CC(C)C)c1c(N)n(CC(C)C)c(=O)[nH]c1=O | 32 | -2 | -15 | -17 | 7 | 1
CCOc1cccc(OCCOCCN(C)C)c1 | 0 | -8 | 5 | -3 | 9 | 0
COc1cccc(Cl)c1NC(=O)N1CCN(c2ccnc3cc(Cl)ccc23)CC1 | 12 | -2 | -1 | 34* | -17 | 7
CC(C)c1ccc([C@@H]2O[C@H](CCc3ccccc3)CC3=C2C(=O)OC(C)(C)O3)cc1 | 5 | . | -6 | . | . | 1
CCn1nc(C)c(CN2CCCC(CO)(Cc3ccccc3)C2)c1C (stereo unspecified) | 11 | -8 | -12 | -8 | 2 | 0
COc1cc(/C=C/C(=O)OCC(=O)N2c3ccccc3NC(=O)C2(C)C)cc(OC)c1OC | 7 | 0 | -8 | 33* | -13 | 9
CN1C(=O)c2ccc(C(=O)Nc3ccc4c(c3)OCO4)cc2C1=O | 12 | -2 | 37* | -12 | 9 | 0
CCOC(=O)C1(Cc2cccc(OC)c2)CCN(C/C=C/c2ccc(OC)cc2)CC1 | -13 | -13 | 20 | 33* | -30 | 4
O=C(NNC(=S)NC(=O)c1ccc(F)cc1)c1ccncc1 | 5 | -1 | -4 | 1 | -4 | 1
CCOc1ccccc1N1CC(C(=O)Nc2cc(S(=O)(=O)N3CCOCC3)ccc2OC(C)C)CC1=O (stereo unspecified) | 8 | -5 | -14 | -5 | 5 | 2
CC(C)(C)C(=O)NC(=S)Nc1sc2c(c1C(N)=O)CCC2 | -13 | -3 | 4 | 2 | 3 | 0
CCOC(=O)c1ccccc1NC(=O)CSc1nc2[nH]ncc2c(=O)[nH]1 | -20 | 0 | 8 | 35* | -11 | 0
COc1cc(/C=N/N=C2/NC(=O)C(Cc3ccccc3)S2)ccc1O (stereo unspecified) | 18 | 1 | 5 | 1 | 7 | 24*
O=C(CN1CCCCC1)N1N=C(c2cccs2)CC1c1cccs1 (stereo unspecified) | 17 | -9 | -2 | 97* | -26 | 0
CCCc1nnc(SCC(=O)Nc2nccs2)o1 | 13 | 1 | -14 | -14 | 21 | 0
CC1=[N+](C)c2c(ccc3cccnc23)C1(C)C | -9 | -10 | 34* | 29 | -19 | 16*
COc1ccccc1NCC(=O)N/N=C/C=C/c1ccccc1 | -15 | -3 | 24* | 11 | -10 | -1
CC1(C(=O)NS(=O)(=O)c2ccc(Cl)cc2)CCN1C(=O)C1CC1 (stereo unspecified) | 15 | -2 | -15 | -15 | 9 | 1
CC(=O)Nc1ccc(CN(C)CC2CCCN(CCc3cccc(C(F)(F)F)c3)C2)cc1 (stereo unspecified) | 15 | -8 | -11 | 52* | -29 | 0
CCCNC(=O)C1(C)CCN(Cc2ccc(Oc3ccccc3)cc2)C1 (stereo unspecified) | 9 | -6 | -9 | 14 | -20 | 3
CCC[C@@H](NS(=O)(=O)c1ccc(C)cc1)C(=O)Oc1ccc2c3c(c(=O)oc2c1)CCC3 | 12 | 2 | 7 | 38* | -25 | 12
